In PubChem BioAssay (NCATS):
“And” between values parts separate entries of the source, which are not always exact repeats. Identical values can stand only once. Inconclusive results are not listed. The source made the active and inactive calls. The call rests on the fitted dose curve; in most records, active means well fitted curve in the direction sought with a large enough effect; inconclusive means small, poorly fitted or top-dose-only effect, or another doubt; inactive means no such curve, though single readings can be large; an effect the other way counts as inactive or inconclusive.

Columns and labels:
[1] = Cell Viability - N2a (AID 540); conditions: N2a mouse neuroblastoma cell viability; activity change, negative = cytotoxicity: at 92.2 µM (top of the series);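 further: cells exposed to compound for 40 h at 37 °C; plate controls were DMSO alone for no effect and tamoxifen control for full effect; nearly all actives have a fitted effect of over 45% in size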
Method in brief: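 First, 1500 N2a cells per well incubate 5 hr at 37 °C; next, compounds are added and incubated 40 hr at 37 °C; finally CellTiter-Glo is added and luminescence read after 20 min, with AC50 derived by Hill modeling.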

[2] = Cell Viability - Renal Proximal Tubule (AID 545);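 further: cells exposed to compound for 40 hours; nearly all actives have a fitted effect of over 40% in size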
Method in brief: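 Primary rat renal proximal tubule cells (1000/well) were treated with compounds for 40 hr at 37 °C in complete medium. Intracellular ATP was measured by CellTiter-Glo luminescence, and AC50 values came from Hill-equation fits of concentration-response data.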

[3] = Cellular Toxicity (caspase-3) Jurkat (AID 655); conditions: Jurkat caspase-3 activation, luminescence; caspase-3 activation: at 92.2 µM (top of the series), DMSO = 0%, tamoxifen = 100%;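 further: cells exposed to compound for 16 h at 37 °C before reading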
Method in brief: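 Jurkat cells (5000/well) in complete medium were treated with compounds for 16 hr at 37 °C, then Caspase-Glo 3/7 luminescence was read after 20 min at room temperature. Data normalized to DMSO (basal) and 100 uM tamoxifen (100%); AC50 from Hill fit.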

[4] = Cellular Toxicity (caspase-3) NIH 3T3 (AID 666);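 further: caspase signal read after 16 h compound exposure; 0% = DMSO basal and 100% = 100 µM tamoxifen stimulation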
Method in brief: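 Concentration-response qHTS in NIH 3T3 mouse fibroblasts scores caspase-3/7 activation as rising luminescence after 16 hr compound exposure. Signals are scaled between DMSO-only and 100 uM tamoxifen.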

[5] = Cellular Toxicity (caspase-3) Renal Proximal Tubule (AID 667);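 further: cells exposed to compound for 16 hours at 37 °C before detection; 0% = DMSO basal and 100% = 10 µM staurosporine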
Method in brief: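 Primary rat proximal tubule cells, 1000/well, 5 h plating at 37 °C, then compound 16 h at 37 °C. Caspase-Glo 3/7 reagent, 1 h RT, luminescence. Normalized to DMSO (basal) and 10 uM staurosporine (100%); Hill-fit AC50.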

[6] = Cell Viability - LYMP1-003 - Assay at 40 hr (AID 964); further: on the % scale 0 is the no-effect control and ±100 the full control effect; nearly all actives have a fitted effect of over 60% in size
Method in brief: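 This qHTS cytotoxicity screen treats human lymphoblastoid cells (LYMP1-003) with compounds for 40 hr and quantifies cellular ATP via luciferase luminescence.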

[7] = Cell Viability - LYMP2-009 (AID 968);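 further: 0% = DMSO alone and the full-kill end = tetraoctylammonium bromide at 92 µM; nearly all actives have a fitted effect of over 55% in size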
[8] = Cell Viability - LYMP2-011 (AID 969);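 further: 0% = DMSO only and full inhibition = 92 µM tetraoctylammonium bromide; nearly all actives have a fitted effect of over 60% in size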
Method in brief: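 Acute toxicity is scored as a concentration-dependent drop in intracellular ATP of a human lymphoblastoid line after 24 hr treatment. Values are AC50s modeled with the Hill equation.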

[9] = Cell Viability - LYMP2-019 (AID 973);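 further: 0% = DMSO alone and full effect = 92 µM tetraoctylammonium bromide; nearly all actives have a fitted effect of over 55% in size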
Method in brief: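 Cells plated at 2500/well and allowed 5 hr at 37 C before compound addition. After 24 hr incubation, CellTiter-Glo reagent was added, plates sat 30 min at room temperature, and luminescence was recorded.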

[10] = Cell Viability - LYMP2-002 (AID 977);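 further: compound exposure lasted 24 h at 37 °C; plate controls were DMSO only for no effect and 92 µM tetraoctylammonium bromide for full effect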
Method in brief: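 Cytotoxicity is scored as concentration-dependent loss of cellular ATP in a human lymphoblastoid line after 24 hr compound treatment at 37 C. AC50 is obtained by modelling concentration-response data with the Hill equation.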

[11] = Cell Viability - LYMP2-006 (AID 978); further: on the % scale 0 is the no-effect control and ±100 the full control effect; nearly all actives have a fitted effect of over 60% in size
Method in brief: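 Human lymphoblastoid cells, 2500 per well, were preincubated 5 hr at 37 C, then exposed to compounds for 24 hr at 37 C in complete medium. Viability was read as intracellular ATP by CellTiter-Glo luminescence; AC50 from Hill-equation fits of qHTS concentration-response data.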

[12] = Cell Viability - LYMP2-010 (AID 981); further: on the % scale 0 is the no-effect control and ±100 the full control effect; nearly all actives have a fitted effect of over 55% in size
Method in brief: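 Acute toxicity is scored as a concentration-dependent loss of cellular ATP in human lymphoblastoid cells after 24 hr compound exposure in complete medium. Tetraoctylammonium bromide is the positive control.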

[13] = Cell Viability - LYMP2-014 (AID 983);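 further: plate controls were DMSO only for no effect and 92 µM tetraoctylammonium bromide for full effect; nearly all actives have a fitted effect of over 50% in size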
Method in brief: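 Decrease in intracellular ATP after 24 hr treatment at 37 C, measured by luciferase luminescence, indicated cytotoxicity. Concentration-response data were fitted with the standard Hill equation to give AC50.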

[14] = Cell Viability - LYMP2-020 (AID 986);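 further: plate controls were DMSO only for no effect and tetraoctylammonium bromide at 92 µM for full effect; nearly all actives have a fitted effect of over 55% in size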
Method in brief: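 Acute cytotoxicity in a human lymphoblastoid line is scored as a concentration-dependent fall in cellular ATP after 24 hr at 37 C in complete medium. The positive control is tetraoctylammonium bromide, and potency is given as Hill-fit AC50.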

[15] = Cell Viability - LYMP2-022 (AID 987)
Method in brief: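 Acute toxicity in a human lymphoblastoid line is scored as decreased intracellular ATP after 24 hr compound treatment at 37 C. ATP is measured by CellTiter-Glo luminescence; curves are fitted with the Hill equation to give AC50.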

[16] = qHTS assay for environmental chemicals that activate the Aryl hydrocarbon Receptor (AhR) signaling pathway (AID 651777); conditions: 1A2-DRE human hepatoma cells, luciferase, 24 h; activation: stronger effect = higher value; further: nearly all actives have a fitted effect of over 15% in size; further: potency means the concentration at half of the fitted maximal effect; on activation: % of control where 0% means no effect
Method in brief: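 Following a 24 hr incubation with test chemicals at 37 C and 5% CO2, 1A2-DRE human hepatoma cells received One-Glo reagent; after 30 min at room temperature, luciferase output reflected CYP1A2 induction via AhR.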

[17] = target: Peroxisome proliferator-activated receptor alpha (Homo sapiens) (UniProt Q07869); assay: qHTS assay for small molecule agonists of the peroxisome proliferator-activated receptor alpha (PPARalpha) signaling pathway (AID 651778); conditions: PathHunter PPARalpha complementation, chemiluminescence, 6 h; stronger effect = higher value; further: % of control where 0% means no effect
Sequence of Peroxisome proliferator-activated receptor alpha (Homo sapiens) (Q07869 whole entry, looked up): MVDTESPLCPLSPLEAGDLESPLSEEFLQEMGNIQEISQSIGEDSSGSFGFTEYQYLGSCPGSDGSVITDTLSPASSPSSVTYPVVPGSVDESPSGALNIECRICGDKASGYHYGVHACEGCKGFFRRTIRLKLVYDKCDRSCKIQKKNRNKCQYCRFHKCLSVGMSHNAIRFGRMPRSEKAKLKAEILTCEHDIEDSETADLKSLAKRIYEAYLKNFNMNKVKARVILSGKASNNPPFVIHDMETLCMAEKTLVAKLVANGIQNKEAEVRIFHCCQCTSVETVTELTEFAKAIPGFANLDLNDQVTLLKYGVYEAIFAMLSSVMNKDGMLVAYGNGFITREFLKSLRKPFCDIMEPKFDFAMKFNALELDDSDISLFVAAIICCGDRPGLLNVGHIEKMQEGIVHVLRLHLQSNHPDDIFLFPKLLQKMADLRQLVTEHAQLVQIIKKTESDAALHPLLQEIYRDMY
Method in brief: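 Chemiluminescence from complemented enzyme reported PPARalpha activation in cells after 6 hr of compound treatment at 37 C. The detection reagent was incubated for 60 min at room temperature, and compounds were scored as agonists.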

[18] = qHTS assay for cell viability of the p53RE-bla HCT-116 cell line (AID 743292)
Method in brief: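 After plating at 4,000 cells per well and a 5 h rest at 37 C, HCT-116 cells carrying p53RE-bla received test chemicals in DMSO. Sixteen hours later at 37 C, CellTiter-Glo was added and luminescence recorded following 30 min at room temperature.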

[19] = MultiTox-Fluor Cytotoxicity Assay - LYMP1-001 - Dead Cells (AID 946);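 further: 0% = DMSO and 100% = tetraoctylammonium bromide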
Method in brief: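 Seed 2500 LYMP1-001 cells/well, incubate 5 hr at 37 C; add compound, 16 hr at 37 C; add MultiTox-Fluor reagent, 60 min RT; read dead-cell fluorescence Ex/Em=485/520. Normalize to DMSO and 15 uM tetraoctylammonium bromide.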

[20] = Cell Viability - LYMP1-003 - Assay at 24 hr (AID 963);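 further: plate controls were DMSO only for no effect and tetraoctylammonium bromide positive control for full effect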
Method in brief: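 Acute toxicity in LYMP1-003 lymphoblastoid cells: 24 hr compound treatment at 37 C, ATP measured with CellTiter-Glo after 30 min at room temperature. AC50 derived by fitting the Hill equation to qHTS titrations.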

ClC=CCl
inactive: Potency [1] | outcome [2] | caspase-3 activation [3] 1.45% | Potency [4] | outcome [5] | Potency [6] | Potency [7] | Potency [8] | Potency [9] | Potency [10] | Potency [11] | Potency [12] | Potency [13] | Potency [14] | Potency [15] | activation [16] 0.329% | max response [17] -2.13% | Potency [18]

C=CCCl
inactive: Potency [1] | outcome [2] | Potency [4] | outcome [19] | outcome [20] | Potency [6] | Potency [7] | Potency [8] | Potency [9] | Potency [11] | Potency [12] | Potency [13] | Potency [14] | Potency [15] | activation [16] 1.05% | max response [17] -5.35% | Potency [18]

CCC/C=N/O
inactive: Potency [1] | outcome [2] | caspase-3 activation [3] -1.14% | Potency [4] | outcome [5] | outcome [19] | outcome [20] | Potency [6] | Potency [7] | Potency [8] | Potency [9] | Potency [10] | Potency [11] | Potency [12] | Potency [13] | Potency [14] | Potency [15] | activation [16] -0.464% | max response [17] -3.79% | Potency [18]

O=S(=O)(O)F
inactive: Potency [1] | outcome [2] | caspase-3 activation [3] 1.63% | Potency [4] | outcome [5] | outcome [19] | Potency [6] | Potency [7] | Potency [8] | Potency [9] | Potency [10] | Potency [12] | Potency [13] | Potency [14] | Potency [15] | activation [16] 0.54% | max response [17] -0.405%

CCC[N+](=O)[O-]
inactive: Potency [1] | outcome [2] | caspase-3 activation [3] -1.47% | Potency [4] | outcome [5] | outcome [20] | Potency [6] | Potency [7] | Potency [8] | Potency [9] | Potency [10] | Potency [11] | Potency [12] | Potency [13] | activation [16] 1.28% | max response [17] -0.431% | Potency [18]

CN(C)C(=O)Nc1ccc(Cl)cc1
inactive: Potency [1] | outcome [2] | caspase-3 activation [3] -0.0397% | Potency [4] | outcome [5] | outcome [19] | outcome [20] | Potency [6] | Potency [7] | Potency [9] | Potency [10] | Potency [11] | Potency [14] | Potency [15] | activation [16] 1.83% and 5.75% | max response [17] -3.6% and -1.79% | Potency [18]

[O-][Cl+]O
inactive: Potency [1] | outcome [2] | caspase-3 activation [3] 0.134% | Potency [4] | outcome [5] | outcome [19] | outcome [20] | Potency [6] | Potency [7] | Potency [10] | Potency [11] | Potency [12] | Potency [13] | Potency [14] | Potency [15] | activation [16] 0.878% | max response [17] 0.737% | Potency [18]

CCC#N
inactive: Potency [1] | caspase-3 activation [3] -0.741% | Potency [4] | outcome [5] | outcome [19] | outcome [20] | Potency [6] | Potency [7] | Potency [9] | Potency [11] | Potency [12] | Potency [13] | Potency [14] | Potency [15] | max response [17] -3.95% | Potency [18]

CC(C)C#N
inactive: Potency [1] | outcome [2] | caspase-3 activation [3] -1.09% | Potency [4] | outcome [5] | outcome [19] | outcome [20] | Potency [6] | Potency [8] | Potency [9] | Potency [10] | Potency [11] | Potency [12] | Potency [13] | Potency [15] | activation [16] 0.256% | max response [17] 2.25%

Cc1ccc(N)cc1N
inactive: Potency [1] | outcome [2] | caspase-3 activation [3] -0.424% | Potency [4] | outcome [5] | outcome [20] | Potency [6] | Potency [7] | Potency [9] | Potency [10] | Potency [11] | Potency [12] | Potency [13] | Potency [14] | Potency [15] | max response [17] 6.43% and -0.158% | Potency [18]
active: Potency [16] 44.7 µM

C=CCc1cc(OC)c2c(c1)OCO2
inactive: Potency [1] | outcome [2] | caspase-3 activation [3] -0.188% | Potency [4] | outcome [5] | outcome [19] | outcome [20] | Potency [6] | Potency [7] | Potency [8] | Potency [9] | Potency [10] | Potency [11] | Potency [12] | Potency [13] | Potency [14] | Potency [15] | activation [16] 0.0584% | Potency [18]

NNC(N)=S
inactive: Potency [1] | outcome [2] | caspase-3 activation [3] 0.589% | Potency [4] | outcome [5] | outcome [19] | outcome [20] | Potency [6] | Potency [7] | Potency [8] | Potency [9] | Potency [10] | Potency [13] | Potency [14] | Potency [15] | activation [16] 0.972% | max response [17] -1.77% | Potency [18]

Cc1cc(-c2ccc(N)c(C)c2)ccc1N
inactive: Potency [1] | outcome [2] | caspase-3 activation [3] 1% | outcome [5] | outcome [19] | outcome [20] | Potency [6] | Potency [7] | Potency [8] | Potency [9] | Potency [10] | Potency [11] | Potency [12] | Potency [13] | Potency [14] | Potency [15] | Potency [18]

CCN(CC)CCO
inactive: Potency [1] | outcome [2] | caspase-3 activation [3] 2.76% | Potency [4] | outcome [5] | outcome [19] | outcome [20] | Potency [6] | Potency [7] | Potency [8] | Potency [10] | Potency [12] | Potency [13] | Potency [15] | activation [16] 3.62%

Nn1cnnc1
inactive: Potency [1] | Potency [4] | outcome [5] | outcome [20] | Potency [6] | Potency [7] | Potency [9] | Potency [10] | Potency [11] | Potency [12] | Potency [13] | Potency [15] | activation [16] 0.198% | max response [17] -0.452% | Potency [18]
